Reference: paper PMC12864922, “TDP-43 directly inhibits mRNA accumulation in neurites through modulation of mRNA stability”
Whole data set: some 9,900 sequences, median “r (bound/input frequency ratio)” near 0.7, cut for the highest 2% near 6.5. Shown is part of a subset that was picked to be rich in the highest values.

B1: ENSMUSG00000061578.522|Ksr2 (ssRNA)
RNA: GGGAGUUCUACAGUCCGACGAUCGCUUCGAUAUCCGCAUGCUAGGAGCUCUUGCCUAACACACACCAAGCCCCAAGUUCCAUCCCCAGUCCCACACAAACCAGAUAUGAUGGUGUGUGCCUAUGUCCCCCACACACGAGAGAGCUGGAGGCAGGAGGAUCAGAAGUUCAGGGCCAUCCUUAAUCAUACAGUGAGCUUGAGAGCAACCUGGGCUACAUGUGACCCUAAUAACUUUUGUAAAUUCAGCACACUUGGCACCUCACACUCCAUGUCCAUAUACUGCAUGUGCCACACACACACACACCUCUUGCGGUCGCACUAGUGUGGAAUUCUCGGGUGUCAAGG
B2: ENSMUSG00000028439.215|Fam219a (ssRNA)
RNA: GGGAGUUCUACAGUCCGACGAUCGCUUCGAUAUCCGCAUGCUAACCUGGGUUCUGGUCCCAGCCUCGGCAUUCUCCCUGAGCUCCUAAGCAAUUCCCAGGCUUCUCUAGGGCUUCAGUUCUCACAACUGGAAAAUAAAGAGUAGCUGACAUCACCGACAGAGUCUUUUCAUACCAGAAGGAAUUUCUUCACAGGAGUUUCUGCAAAAGACUAUGACAUCUGUGUGUCUGUGGUCUCACGAGGUACCUGGAGGUGUAUGUGCACGGACAUGGGAAGUACGUGAAGAUUUAUUUCGGGAAAAGUGCUCUUGCGGUCGCACUAGUGUGGAAUUCUCGGGUGUCAAGG
B3: ENSMUSG00000022095.99|Fam160b2 (ssRNA)
RNA: GGGAGUUCUACAGUCCGACGAUCGCUUCGAUAUCCGCAUGCUAGCCCCCUCUUCCUGCUCUACCCUCCUGGAGGCUGUUGCAAAAUUCCCAACUGCCUCCUGGCAGAGGCCCAAAGUAUGCUCUGCGCCCAGGCGGGGGCAGCUGCUAACAAGAGCCCUGGCGCAGCUGCAGCCAGGGCAGGCGAGAGCCUUGGAGCUGGGUGCCAGGCUCCAGCUCCAGCUCCAGCUGGUUCCUCUCUGGCGCCUUCUGAACCCGUCUCAGCAAGUCCGAAACACCUGGGCAGAGAGGUCAUUGACCAGGGACUCUUGCGGUCGCACUAGUGUGGAAUUCUCGGGUGUCAAGG
B4: ENSMUSG00000031028.626|Tub (ssRNA)
RNA: GGGAGUUCUACAGUCCGACGAUCGCUUCGAUAUCCGCAUGCUAUUAGGGUAAAUGAAAGUUAGUCCUGGCUCUCAUCACCACCUUUCCUAGCUCAUCACUGUGCCUUCUUUCUUCCCUAAGAAAGACAAUGCACCCCUCUCUUCUGUUCUCCUGCCCCUUCGCCCCCACUGAGGUCCAGGUAGAGCAGAUGAGGCUGAAAUGUAGAGUGUUCUAUAGAGCAUCUCAGUAGCAUAGAAGGAGAAGCCCAGCUCCAACCUCCUGGACCCCAUACUGGUGACCAGCUUGGUGAGGACAGGCAAAAUCUCUUGCGGUCGCACUAGUGUGGAAUUCUCGGGUGUCAAGG
B5: ENSMUSG00000004113.212|Cacna1b (ssRNA)
RNA: GGGAGUUCUACAGUCCGACGAUCGCUUCGAUAUCCGCAUGCUAGCUCAGAGCAGCACGGGGGCUUGUGUCUUAGGGACAUUGACAGUGUCCAUCAGCAUGUCAGAGAAGCAGCUGUAGUGCCCGUGUUUCUCCCUGAGUCAUGGGUUCUGAAGAAGCCAGAGCGGCACAAUGCGUGCUUGCAUGAGGCACUUUCAGCCUUUUUAAAUCUGACUCUCAGGGAUGGGAUGCCUGCCAAGUAGGGUGUAAUCUCUGUUGUGUUUUUAAAACAACAACAACAAAAUAAAACAAAAAAAAAAAACCUACUCUUGCGGUCGCACUAGUGUGGAAUUCUCGGGUGUCAAGG
B6: ENSMUSG00000061578.1091|Ksr2|55:59 (ssRNA)
RNA: GGGAGUUCUACAGUCCGACGAUCGCUUCGAUAUCCGCAUGCUACAACCAUGAAAAUAGAGGUUUGUAAUGUACAGAAGGCUGGGGGAGCUUUCAGGGCACACGCCAGUUAUGUACAGAUGUGAAGCUGAGGUCUGAAGGAAAUGGAGGAAGUAGGAAGAUCAGACUGGUUGAAUUAGAAGUCUGUCACUCUAGGUGCUAAGUGACCUUGGACCCAGUCAGUUCUUGGAUUUCUGUUGUAGCCCAGGCUAGCCUCGAACCCUUGAUCCUCCUGUUCCUGGUAGAGAAACAGCCACUAAAUGGUGCUCUUGCGGUCGCACUAGUGUGGAAUUCUCGGGUGUCAAGG
B7: ENSMUSG00000004113.162|Cacna1b (ssRNA)
RNA: GGGAGUUCUACAGUCCGACGAUCGCUUCGAUAUCCGCAUGCUAGGUUUUCAGUCACAACACUUUCACUGUUUGUCAUUUCUAUGUAGUUGAUCUAGAAAAAGCAGAAAUCAAAACAGGAAAGGAAAUGUUUGUGUAACUUUAAAAAAAAAGUCAACAUGUAGGAAGGUCUCCAUUUUGCAUUGUUUCUGUGUCUUGUAUGCAAUGUUCCUGUAUGUUUCUACCCUGCCUGGGAUGUCCCCAAUGACCCUGGCUCCUCUGCUCAACCAAGUGCCUGAUCUCUGGCUCUGAGCAUCGUGGAUGAGCUCUUGCGGUCGCACUAGUGUGGAAUUCUCGGGUGUCAAGG
B8: ENSMUSG00000029636.179|Wasf3 (ssRNA)
RNA: GGGAGUUCUACAGUCCGACGAUCGCUUCGAUAUCCGCAUGCUACCCCUCCUGAAGCACAGCUCUCUUCUCUCCUGUUGUCGGCACAUUUUCAAUUUUAAAAAGUACCUCACAAGAUAAACUUGAUUCAGCCAGUUGCCCGGGCAGAGACCUGACUUCCCCUCUCCUGCCCUGAUCCUUUUUACCAAAUGGCGAUUCCAUAGUCCUGGCUGAGGCAGGGGCUCAAAGUCCAGUGUCUGCUUUGCAAUUCUGGAAGGACAGCUGCUUAUUUAAAUAAGUCUGUGAUAUCCGCAGGCUUGGGUUACCUCUUGCGGUCGCACUAGUGUGGAAUUCUCGGGUGUCAAGG
B9: ENSMUSG00000061578.745|Ksr2 (ssRNA)
RNA: GGGAGUUCUACAGUCCGACGAUCGCUUCGAUAUCCGCAUGCUACAUCUCUGGCUCUUUGUUUCCACUCUGGCCCAAGUUUGAGUCUCCAUAUGGGCCCUUCCUGUCCUCAUGCCCUGCCUGUCUUCAUUCCACCCAUCCACCCUCCUAAGGAUUGGUCUUGUUCCGAGAGUGAUCCUGGUAACGCCAAGCCUCCCUCUGCCCCUGUGUUGGCUUCUGUGACGGACUACCACACACCAAGAGGUUUUUCACAGUGAAGAUGUAUGCUCUCACCAUCCUACAGAUGCAAAGACCAAACACAAAGUCUCUUGCGGUCGCACUAGUGUGGAAUUCUCGGGUGUCAAGG

These binders were tested against TDP-43 (Homo sapiens, UniProt Q13148 1-414) (assay: RNA Bind-n-Seq with designed 260-mer pool; 25 mM Tris-HCl, 150 mM KCl, 3 mM MgCl2, BSA (printed 500 mg/mL), 20 units/mL SUPERase IN; pH not stated; 500 nM RNA pool, 1 h, 4 C; TDP-43 5, 50, 500 nM; high values mean tight binding). Details: protein: recombinant; tags: SBP (GST cleaved off with PreScission; pGEX-GST-SBP).
Sequence of TDP-43 (Q13148 whole entry): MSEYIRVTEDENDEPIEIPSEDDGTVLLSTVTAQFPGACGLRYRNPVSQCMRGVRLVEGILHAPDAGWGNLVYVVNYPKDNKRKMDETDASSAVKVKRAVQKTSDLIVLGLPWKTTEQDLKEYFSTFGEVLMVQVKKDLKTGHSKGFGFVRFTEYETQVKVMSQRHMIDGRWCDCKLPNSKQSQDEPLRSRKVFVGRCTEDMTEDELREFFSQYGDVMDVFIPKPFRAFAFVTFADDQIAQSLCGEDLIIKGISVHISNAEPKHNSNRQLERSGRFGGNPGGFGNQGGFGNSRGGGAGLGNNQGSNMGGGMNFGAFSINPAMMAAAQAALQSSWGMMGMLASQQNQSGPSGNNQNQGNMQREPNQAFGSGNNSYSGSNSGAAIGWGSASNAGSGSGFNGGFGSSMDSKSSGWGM
How it was run: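 Duplicate measurements used two independent batches of recombinant SBP-tagged TDP-43, which was captured on streptavidin beads at 5, 50 or 500 nM. The beads were incubated with 500 nM of an in vitro-transcribed 260-nt 3′ UTR oligo pool for 1 h at 4 °C in 25 mM Tris-HCl, 150 mM KCl, 3 mM MgCl2, BSA and SUPERase IN. After washing, biotin elution, reverse transcription, PCR amplification and sequencing, binding was expressed as R: each oligo's normalized read abundance in the bound sample over its abundance in input.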
B1 was tested, and the binding signal was 2.82 R (bound/input frequency ratio). In the case of B2, the binding signal is reported as 1.67 R (bound/input frequency ratio). B3 was tested, and the binding signal was 0.917 R (bound/input frequency ratio). For B4, the binding signal was 0.915 R (bound/input frequency ratio). With B5 the binding signal was 0.697 R (bound/input frequency ratio). In the case of B6, the binding signal is reported as 0.848 R (bound/input frequency ratio). For B7, the binding signal was 1.13 R (bound/input frequency ratio). With B8 the binding signal was 0.495 R (bound/input frequency ratio). In the case of B9, the binding signal is reported as 1.1 R (bound/input frequency ratio).
